Reference: PubChem BioAssay (NCI)
The panel holds about 83,000 compounds, 20% with a hit somewhere; the sample as a whole holds those more often.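 Single-concentration screen, 48 h exposure, 96-well plates. Endpoint: percent growth. Below 10 = active.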 Unmarked numbers belong to inactive results. Activity calls are given as the source filed them.

Legend:
Assay in all cases: NCI-60 one-dose screen, 48 h (100 = growth as untreated, 0 = no growth, -100 = all killed)
Conditions in all cases: 10 µM unless noted
[1] = system: NCI-H23 lung
[2] = system: NCI-H226 lung
[3] = system: NCI-H322M lung
[4] = system: HOP-62 NSCLC
[5] = system: NCI-H460 lung
[6] = system: HOP-92 NSCLC
[7] = system: NCI-H522 lung
[8] = system: A549/ATCC NSCLC
[9] = system: 786-0 renal
[10] = system: COLO 205 colon

| SMILES | growth [1] | growth [2] | growth [3] | growth [4] | growth [5] | growth [6] | growth [7] | growth [8] | growth [9] | growth [10] |
| --- | --- | --- | --- | --- | --- | --- | --- | --- | --- | --- |
| COc1cc(C(=O)NNC(=O)c2ccc(NC(=O)CCl)cc2)cc(OC)c1OC | 78.9% | 95.5% | 88.5% | 72.7% | 99.5% | 99% | -34.4% (active) | 77% | 95.3% | 106% |
| CN(c1ncccc1CNc1nc(Nc2ccc3c(c2)CC(=O)N3)ncc1C(F)(F)F)S(C)(=O)=O | -18.1% (active) | 8.79% (active) | -11.3% (active) | -13.3% (active) | -36.9% (active) | 2.42% (active) | -22.4% (active) | 2.18% (active) | 11.3% | -85.6% (active) |
| C=C1C(=O)O[C@H]2[C@H]1CC/C(Cn1cc(-c3cc(C)c(C)cc3C)nn1)=C\CC[C@@]1(C)O[C@@H]21 | -61.3% (active) | -65.2% (active) | 68.3% | 55.7% | 36.5% | -79% (active) | -64.2% (active) | 26% | -77.5% (active) | -70.5% (active) |
| COC(=O)[C@]12CC[C@@H](C)[C@H](C)[C@@H]1C1=CC[C@@H]3[C@@]4(C)C[C@@H](OC(=O)/C=C/c5ccccc5)[C@H](O)[C@@](C)(CO)[C@@H]4[C@H](O)C[C@@]3(C)[C@]1(C)CC2 | 4.71% (active) | 0.734% (active) | 37.9% | 11.6% | -39.6% (active) | -3.66% (active) | -59.6% (active) | 5.1% (active) | -29% (active) | -58.6% (active) |
| COc1ccc(COc2cc3oc(=O)c4cc(C(C)O)ccc4c3cc2OC)cc1 (stereo not given) | 70.8% | 55.4% | 83.8% | 36.9% | 58.4% | 55.2% | 35.1% | 48.6% | 62.4% | 49.3% |
| Cn1ncc(Cl)c1-c1cc(C(=O)N[C@H](CN)Cc2ccc(F)c(F)c2)oc1Cl | 11.3% | 11.8% | 18.8% | -49.4% (active) | 2.97% (active) | -58.5% (active) | -66.7% (active) | -53.4% (active) | -46.7% (active) | -77.9% (active) |
| COc1ccc2c(CCCCC(c3ccccc3)c3ccccc3)c3[n+](cc2c1OC)CCc1cc2c(cc1-3)OCO2 | -66.5% (active) | -55% (active) | 11.1% | -42.7% (active) | -83% (active) | -72.7% (active) | -57.5% (active) | -22.5% (active) | -75.8% (active) | -77.3% (active) |
| Cc1ccc(Nc2nccc(N(C)c3ccc4c(C)n(C)nc4c3)n2)cc1S(N)(=O)=O | 15.6% | 27.5% | 7.5% (active) | 12.4% | 21.5% | -56.2% (active) | 10.7% | 5.92% (active) | 35.7% | -10.3% (active) |
| O=C(NOCCO)c1ccc2cncn2c1Nc1ccc(I)cc1F | 18.8% | 56.7% | 24.1% | 35.7% | 74.7% | -19.6% (active) | 60.4% | 25.4% | 81.6% | 6.84% (active) |
| Nc1nc(=S)c2ncn(C3OC(COC(=O)c4ccc(Cl)cc4)C(OC(=O)c4ccc(Cl)cc4)C3OC(=O)c3ccc(Cl)cc3)c2[nH]1 (stereo not given) | 91.9% | 86.9% | 97.8% | 106% | 91.1% | 82.7% | 86.8% | 98% | 84.4% | 123% |
| Cc1ccc(NC(=O)c2ccc(CN3CC[C@H](N(C)C)C3)c(C(F)(F)F)c2)cc1Nc1nccc(-c2cncnc2)n1 | 13.2% | 12.9% | 26.2% | -0.939% (active) | 4.17% (active) | -84.7% (active) | -29.7% (active) | 1.73% (active) | -54.7% (active) | -55.5% (active) |
| CCCCN1CCCC[C@@H]1C(=O)N[C@H](C(=O)N(C)[C@H](CCc1nc(C(=O)N[C@@H](Cc2ccccc2)C[C@H](C)C(=O)OC)cs1)C(C)C)C(C)C | 59.7% | 80.6% | 75.6% | 80.8% | 94.6% | 18.8% | 49.6% | 81.8% | 77.4% | 63.5% |
| COc1cc(Nc2ncc3c(n2)-c2ccc(Cl)cc2C(c2c(F)cccc2OC)=NC3)ccc1C(=O)O | 77.6% | 63.2% | 90.4% | 50.2% | 30.7% | 115% | 53.5% | 54.2% | 89.1% | 8.87% (active) |
| Cc1nn(-c2nc3ccccc3[nH]2)c2c1C(c1ccc(O)cc1)CC(=O)N2 (stereo not given) | 74.9% | 96.9% | 104% | 93.1% | 57.4% | 99.3% | 52% | 61.3% | 115% | 103% |
| COc1ccc(Cc2cc(-c3ccccc3C)n[nH]c2=O)cc1 | 98.6% | 87.3% | 129% | 97.8% | 105% | 22.7% | 105% | 99.9% | 105% | 100% |
| Cc1ccc(NC(=O)Nc2ccc(Nc3ncnc4sc5c(c34)CCOC5)cc2)cc1Cl | 99.9% | 94.9% | 103% | 74.6% | 108% | 91.6% | 60.9% | 85.8% | 110% | 102% |
| CNC(=O)c1c(C)oc2cc(Oc3ncnc4cc(OC)c(OC)cc34)ccc12 | 93.8% | 59.4% | 93.9% | 82.9% | 106% | 81.1% | 89.5% | 81.1% | 102% | 108% |
| Cc1nn(-c2ccccc2)c2c1N=c1s/c(=C\c3cn(-c4ccccc4)nc3-c3ccc(Cl)cc3)c(=O)n1C(C)N2 (stereo not given) | 79.4% | 93.2% | 113% | 102% | 93% | 66.7% | 10.2% | 87.8% | 77.1% | 99.2% |
| O=c1[nH]ccc2c(S(=O)(=O)N3CCCNCC3)cccc12 | 78.5% | 81.7% | 29.6% | 68.8% | 95.3% | 30% | 17.3% | 81.3% | 54% | 112% |
| COc1ccc(-c2cnc(-c3ccc(Cl)cc3)[nH]2)cc1OC | 99.2% | 88.3% | 120% | 94.3% | 100% | 25.8% | 105% | 105% | 100% | 98.7% |
| CC(C)[C@@H]1CC[C@]2(CO2)[C@@H]2C(=O)OCC(C(=O)O)=C[C@H]21 | -18.4% (active) | 25.5% | 8.82% (active) | 5.26% (active) | 7.86% (active) | -11.9% (active) | -45.8% (active) | 15.5% | 11.6% | 1.78% (active) |
| Cn1cnc2c(F)c(Nc3ccc(Br)cc3F)c(C(=O)NOCCO)cc21 | 22% | 56.6% | 18.9% | 32.7% | 62.6% | -4.91% (active) | 60.9% | 30.9% | 67.4% | -2.54% (active) |
| CC(=O)O[C@]1(C)C[C@H](O)[C@]2(O)C=CO[C@H](O[C@@H]3O[C@H](CO)[C@@H](O)[C@H](O)[C@H]3O)[C@@H]21 | 99.3% | 96.7% | 101% | 95.2% | 110% | 129% | 95.4% | 105% | 93.2% | 108% |
| CC[n+]1c(/C=C/C=C2\N(C)c3ccccc3C2(C)C)sc2ccccc21 | 20% | 20% | 25.6% | 11.7% | 7.56% (active) | -3.67% (active) | 9.12% (active) | 11.9% | 14.8% | -59.2% (active) |
| Ic1ccccc1-c1ccccc1 | 102% | 106% | 114% | 100% | 100% | 87.3% | 94.9% | 87.9% | 108% | 96.4% |
| CNC(=O)c1cc(Oc2cccc3nc(Nc4ccc(Oc5ccccc5)cc4)ccc23)ccn1 | 78% | 66% | 99.9% | 92% | 61.9% | 71.2% | 62.7% | 58.3% | 72.5% | 46% |
